In PubChem BioAssay AID431 (Sanford-Burnham Center for Chemical Genomics, 2006):
The whole screen tested about 63,000 compounds, of which about 1,100 (1.7%) were called active.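 The calls were made as follows: active = compounds whose percent cytotoxicity in the single-dose primary screen, scaled between solvent and toxic-drug controls, exceeds 50; inactive = the rest.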 The list comes from a sample in which actives are over-represented; it also holds similar structures and randomly drawn compounds. Entries with a potency or affinity are not part of this list.

Assay: cytotoxicity in KRAS-transformed pancreatic duct cells, primary screen, cell-based, fluorescence, HTS (AID 431);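 also: 0% = DMSO solvent wells and 100% = doxorubicin-treated wells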
Conditions: HPDE-C7K KRASV12 cells, Alamar Blue viability, 48 h; at 10 µM; active compounds read high

Row | Compound | cytotoxicity
1 | CCCCc1ccc(NC(=O)CSC2=C(C#N)C(c3ccco3)C3=C(CCCC3=O)N2)cc1 (stereo unspecified) | 79.6% (active)
2 | Cc1cc(C)c2c(CC(=O)N(CCC#N)Cc3cccnc3)coc2c1 | -1.9% (inactive)
3 | O=C(NCCCN1CCOCC1)c1ccc(CS(=O)(=O)c2cccc(C(F)(F)F)c2)o1 | -4.8% (inactive)
4 | COc1nc(-c2ccccc2)cc(C(F)(F)F)n1 | -0.7% (inactive)
5 | Cc1ccc(C)c(NC(=O)c2nnn(Cc3ccccc3C)c2N)c1 | -4.9% (inactive)
6 | COC(=O)c1ccccc1NS(=O)(=O)c1ccc(O)c(C(=O)O)c1 | 19.7% (inactive)
7 | CCc1cc(C(=O)Cc2cnn(-c3ccccc3)c2)c(O)cc1O | 6.7% (inactive)
8 | Cc1sc2ncnc(NCc3ccco3)c2c1C | 0.5% (inactive)
9 | CCOc1ccc2nc(C(C)O)[nH]c2c1 (stereo unspecified) | 5.3% (inactive)
10 | C=CCNc1nc(-c2cccc(OC)c2O)nc2ccccc12 | -8.3% (inactive)
11 | CCC1S/C(=C(\C#N)C(=O)NCc2ccco2)N(c2ccc(F)cc2)C1=O (stereo unspecified) | -16.6% (inactive)
12 | CCOc1ccc(-n2cnnn2)cc1S(=O)(=O)NCc1ccccc1 | 4.1% (inactive)
13 | COc1ccc(OC)c(NC(=O)CC(NCCC2=CCCCC2)C(=O)O)c1 (stereo unspecified) | -16.9% (inactive)
14 | N#CC1=C2SCC(O)(c3ccccc3)N2C(=O)CC1c1ccccc1 (stereo unspecified) | 65.7% (active)
15 | Cc1cccc(-n2c(Cc3cc(=O)[nH]c(=O)[nH]3)nnc2SCC(=O)NCc2ccco2)c1 | -4.5% (inactive)
16 | Cc1ccc(S(=O)(=O)C(C#N)c2nc3ccccc3nc2N2CCCC2)cc1 (stereo unspecified) | 34.2% (inactive)
17 | C/C=C/Cn1c(SCc2ccc(Cl)cc2)nc2c1c(=O)[nH]c(=O)n2C | 8.2% (inactive)
18 | COc1cc(Br)cc(/C=N/c2ncn[nH]2)c1O | 85.2% (active)
19 | Cc1ccc2c(c1)nnn2C1CCN(C(=O)c2cccs2)CC1 | -4.8% (inactive)
20 | Cc1ccc(S(=O)(=O)c2cc3c(=O)n4ccccc4nc3n(Cc3ccco3)c2=N)cc1 | 30.2% (inactive)
21 | COc1cc(S(=O)(=O)N(Cc2cccnc2)Cc2ccco2)ccc1-n1cnnn1 | 6.5% (inactive)
22 | CCC(c1nnnn1Cc1ccccc1)N1CCN(C(=O)c2ccco2)CC1 (stereo unspecified) | -1.7% (inactive)
23 | COC(=O)c1cccc(NC(=O)C2COc3ccccc3O2)c1 (stereo unspecified) | -26.2% (inactive)
24 | O=C(O)c1cccc(Cn2cc(Br)cn2)c1 | -3.7% (inactive)

Row | Compound | cytotoxicity
25 | Cc1ccc(C2CC(=O)NC(SCC(=O)OCc3ccccc3)=C2C#N)o1 (stereo unspecified) | 55.7% (active)
26 | CCOC(=O)c1c(NC(N)=O)sc(C)c1C | 7.3% (inactive)
27 | CSc1ccccc1NC(=O)c1cnccn1 | -5.1% (inactive)
28 | Nc1nonc1C(=O)NCCNCc1cc(Br)ccc1OCc1ccccc1F | 17.1% (inactive)
29 | CC(C)c1ccc(NC(=O)c2cnn(-c3ccccc3)c2NC(=O)c2ccco2)cc1 | 0.3% (inactive)
30 | O=C(CSc1nnc(-c2ccccn2)n1Cc1ccccc1)N1CCCC1 | -3% (inactive)
31 | Nc1nncn1C(=O)CCc1ccccc1 | 4% (inactive)
32 | c1ccc(-c2nc(N3CCN(c4ccccc4)CC3)nc(-n3ccnc3)n2)cc1 | 30.8% (inactive)
33 | OC(CN1CCOCC1)CN(c1ccccc1)c1ccccc1 (stereo unspecified) | -10.7% (inactive)
34 | CCOc1ccccc1N1CCN(c2nc3ccccc3nc2C(C#N)C(=O)OC(C)C)CC1 (stereo unspecified) | -18.6% (inactive)
35 | CS(=O)(=O)N1CCN(c2nc(-c3ccccc3)cs2)CC1 | 11.2% (inactive)
36 | COc1ccc2c(c1)Cc1sc(NC(=O)c3cccs3)nc1-2 | -6.8% (inactive)
37 | COCc1cc(=O)[nH]c(Nc2nc3ccccc3o2)n1 | 28.8% (inactive)
38 | CCN(CC(=O)Nc1ccc2c(c1)OCCO2)C(=O)C1CCCCC1 | -7.3% (inactive)
39 | CCOC(=O)c1c(CN2CCN(CCO)CC2)n(C)c2cc(Br)c(OC)cc12 | 98.7% (active)
40 | CC1CN(C(=O)c2cc3cc(Cl)cc(Cl)c3oc2=O)CC(C)O1 (stereo unspecified) | -12.2% (inactive)
41 | C[C@]12CC[C@@H]3c4ccc(O[C@@H]5O[C@H](C(=O)O)[C@@H](O)[C@H](O)[C@H]5O)cc4CC[C@H]3[C@@H]1C[C@@H](O)[C@@H]2O | -13.5% (inactive)
42 | CCOC(=O)c1c(C)oc2c1c(C=NCC1CCCO1)c(O)c1ccccc12 (stereo unspecified) | -16.3% (inactive)
43 | Cc1nc(NCCCN2CCOCC2)c2oc3ccccc3c2n1 | 6.7% (inactive)
44 | COc1ccc(-c2csc(N3CCOCC3)n2)cc1OC | 2.9% (inactive)
45 | CCNc1nc(CC)nc2c1oc1ccccc12 | -17.1% (inactive)
46 | Cn1ccnc1Sc1nnnn1-c1ccccc1 | -9.8% (inactive)
47 | O=C(Nc1sc2c(c1C(=O)O)CCCCC2)c1ccco1 | 3.9% (inactive)
48 | C=CCOC(=O)C1=C(C)Nc2nnnn2C1c1cccc(OC)c1OC (stereo unspecified) | 1.2% (inactive)

Row | Compound | cytotoxicity
49 | COc1ccc(C2N=C(Nc3ccc(C)cc3)Nc3nc(C)cc(=O)n32)cc1 (stereo unspecified) | 2.4% (inactive)
50 | CCOC(=O)Cc1csc(NC(=O)CSc2nnc(-c3ccc(C)cc3)o2)n1 | -11.9% (inactive)
51 | Clc1ccc(OCc2nc(-c3ccccn3)no2)c(Br)c1 | 13.1% (inactive)
52 | CCc1nnc(NC(=O)CSc2nnc(-c3ccccc3OC)n2-c2ccccc2)s1 | -6.6% (inactive)
53 | Cc1c(C(=O)NCc2ccoc2)oc2ccc3c(c12)C(=O)CC(C)(C)O3 | 36.4% (inactive)
54 | Cc1ccc2oc(=O)c3cc(C(=O)N4CCN(C(=O)c5ccco5)CC4)sc3c2c1 | 11% (inactive)
55 | CC(=O)Oc1ccc(N2C(=O)CCC2=O)cc1 | -3.8% (inactive)
56 | O=C(CN(C(=O)Cn1nnc(-c2cccs2)n1)c1cnc2ccccc2c1)NCC1CCCO1 (stereo unspecified) | -3.6% (inactive)
57 | Cn1nnnc1CCOCCc1nnnn1C | 14.6% (inactive)
58 | CCOC(=O)CC(=O)Nc1nc2ccccc2s1 | -6.8% (inactive)
59 | CCOC(=O)CN1C(=O)C(O)(CC(=O)c2ccco2)c2ccccc21 (stereo unspecified) | -77.9% (inactive)
60 | O=C(CN1CCCC1)N1c2ccccc2Sc2ccccc21 | -4.5% (inactive)
61 | CCCCOc1ccc(-c2nnn(CC(=O)NCc3ccco3)n2)cc1 | 50.9% (active)
62 | O=C(c1ccc(Cn2cc(Cl)cn2)cc1)N1CCN(c2ccccc2)CC1 | 4.2% (inactive)
63 | CCN1CCN(c2ncc(C(=O)Nc3ccccc3C(=O)OC)c3ccccc23)CC1 | 40.3% (inactive)
64 | CCOc1ccccc1NC(=O)CSc1nnnn1-c1ccc(C(=O)OC)cc1 | 0.9% (inactive)
65 | CCN(CC)c1ccc(NC(=O)c2c(OC)cccc2OC)c(C)c1 | -0.6% (inactive)
66 | COc1cccc(N2CC(O)=C(c3nc4ccccc4c(=O)[nH]3)C2=N)c1 | 28% (inactive)
67 | Clc1ccc(-n2ncc3c(NCc4ccco4)ncnc32)cc1 | 8.8% (inactive)
68 | Cc1cc(C(=O)Nc2sc3c(c2C#N)CCC3)no1 | 36.4% (inactive)
69 | CCn1c(=O)cc(OCC(=O)NC2CCCCC2)c2ccccc21 | -1.2% (inactive)
70 | CCC(C)Nc1nc(-c2cccc(OC)c2O)nc2ccccc12 (stereo unspecified) | 114% (active)
71 | CCOc1ccccc1NC(=O)C1CCCN(S(=O)(=O)c2cccc3cccnc23)C1 (stereo unspecified) | 26.1% (inactive)
72 | C=CCn1c(NC(=O)c2ccccc2)c(C#N)c2nc3ccccc3nc21 | 65.2% (active)

Row | Compound | cytotoxicity
73 | CCOC(=O)C1C(C)N=C2SCC(=O)N2C1c1cccc(Br)c1 (stereo unspecified) | -13% (inactive)
74 | CCOC(=O)N1CCN(C2=CC(=O)OC23CCCCC3)CC1 | 3.3% (inactive)
75 | Cc1cc(-c2ccccc2)nc(N2CCN(c3ccccn3)CC2)n1 | 5.4% (inactive)
76 | COc1ccc(C2C(C(=O)Nc3ccccc3OC)=C(C)Nc3ncnn32)cc1 (stereo unspecified) | -6.4% (inactive)
77 | O=C(CSc1nc2ccccc2c(=O)n1Cc1ccco1)NCc1ccccc1 | 58.5% (active)
78 | Cc1ccc(C#N)c(SCc2cc3c(cc2Cl)OCO3)n1 | 2.4% (inactive)
79 | CCOC(=O)c1cc(-c2ccc(/C=N\n3cnnc3)o2)ccc1Cl | -11% (inactive)
80 | CCOc1cc(NC(=O)c2ccco2)c(OCC)cc1NC(=O)c1cc(OC)c(OC)c(OC)c1 | 7.5% (inactive)
81 | C=CCN1C(=Nc2ccccc2)SC/C1=C\C(=O)OC | -1.6% (inactive)
82 | Cc1ccc(-n2c3c(cc(C(=O)Nc4cccc(C)n4)c2=O)C(=O)CCC3)cc1 | -27.1% (inactive)
83 | COc1ccc2noc3c2c1C(=O)c1ccccc1-3 | 72.7% (active)
84 | CCOC(=O)C(C)Oc1ccc(C2NC(=O)NC(C)=C2C(C)=O)cc1Br (stereo unspecified) | 8.9% (inactive)
85 | COc1ccc(-n2cnnc2SCC(=O)N(C)C2CCS(=O)(=O)C2)cc1 (stereo unspecified) | 3.5% (inactive)
86 | CCc1cc(C(=O)COc2ccccc2F)c(O)cc1O | -13.8% (inactive)
87 | Cc1cccc(OCCCN2CCCCCC2)c1 | 18.4% (inactive)
88 | CCOC(=O)c1ccc(N=c2sc(C(=O)OC)cc(=O)n2Cc2ccco2)cc1 | 119% (active)
89 | O=C(Nc1sccc1C(=O)N1CCOCC1)c1cccnc1 | 10.9% (inactive)
90 | O=C(Nc1ccc(S(=O)(=O)N2CCCCCC2)cc1)c1ccc(Br)o1 | 55.5% (active)
91 | O=C(Nc1cccc(Cl)c1N1CCCC1)c1ccc(Br)o1 | 93% (active)
92 | COCCCNC(=O)CS(=O)(=O)Cc1nc(-c2cccc(OC)c2)oc1C | -6.5% (inactive)
93 | Cc1oc(C)c2c(=O)ccc3c(c12)OC(N)=C(C#N)C3c1ccccc1 (stereo unspecified) | -7.8% (inactive)
94 | CCOc1ccc(C(=O)NCc2cccnc2)cc1 | 0.5% (inactive)
95 | N#CC1=C(N)C(C#N)(C#N)C2(C(=O)Nc3ccccc32)C2CCCC=C12 (stereo unspecified) | -18.9% (inactive)
96 | CCC(=O)c1ccc(O)cc1 | -12% (inactive)
